Several values for one entry are separate records, joined by “and”; a condition that tells them apart may be missing. Identical values can stand only once. Results filed as inconclusive are left out. A call without a number means that no potency is given here. The source holds several records for some structures; these can differ, active in one and inactive in another. Activity calls are given as the source filed them. Calls come from the whole dose curve; as a rule, active = well fitted cell-killing curve with a large enough effect in the repeat runs; inconclusive = weak or mixed curves, or effect the other way; inactive = flat fitted curve, though single readings scatter.
Potency is the fitted concentration of half-maximal effect.

This assay in a line: qHTS assay to identify small molecule agonists of the TGF-beta/Smad signaling pathway - cell viability counter screen (AID 1346829). Note: nearly all actives have a fitted effect of over 45% in size. The note with it: SBE-bla HEK293T viability, CellTiter-Glo luminescence, 5 h; series mostly up to 76.8 µM. The source says:
National Center for Advancing Translational Sciences [NCATS]
NIH Chemical Genomics Center [NCGC]
U.S. Environmental Protection Agency [EPA]
National Institutes of Environmental Health Sciences [NIEHS]
National Toxicology Program [NTP]
U.S. Food and Drug Administration [FDA]
Transforming growth factor beta (TGF-beta) superfamily consists of a large number of structurally related dimeric proteins that act as hormones or local mediators in regulating a wide range of biological functions. This superfamily includes TGF-betas themselves, the bone morphogenetic proteins (BMPs) and the activins. These ligands induce oligomerization of serine/threonine receptor kinases and phosphorylate the cytoplasmic signaling molecules of Smad protein family. CellSensor SBE-bla HEK 293T cell line (Life Technologies, Carlsbad, CA), responsive to TGF-beta was used to screen Tox21 10K compound library for identification of agonists/antagonists of the Smad signaling pathway. This cell line contains a beta-lactamase reporter gene under control of the Smad binding element (SBE) stably integrated into HEK 293T cells. Also cytotoxicity of the compounds was tested in parallel by measuring the cell viability using CellTiter-Glo assay system in the same wells.
Tox21 Assay Protocol Summary:
SBE-bla HEK 293T cells were dispensed at 4,000/well in 6 uL of assay medium into black wall/clear-bottom 1536-well plates using a Multidrop Combi (ThermoFisher Scientific, Waltham, MA) dispenser. After the assay plates were incubated at 37 C and 5% CO2 for an overnight, 23 nL of compounds dissolved in DMSO, positive controls or DMSO only was transferred to the assay plate by a Pintool station (Kalypsys, San Diego, CA). The assay plates were incubated at 37 C and 5% CO2 for 5 hr. One uL of LiveBLAzer B/G FRET substrate (Life Technologies) was added using a Flying Reagent Dispenser (FRD, Aurora Discovery, San Diego, CA) and the plates were incubated at room temperature for 2 hr. Fluorescence intensity (405 nm excitation, 460 nm and 530 nm emissions) was measured using an Envision plate reader (PerkinElmer, Shelton, CT). For cytotoxicity read, 4 uL of CellTiter-Glo reagent (Promega Corporation, Madison, WI) was added to each well of the assay plates using FRD. After 30min incubation at room temperature, the luminescence intensity was measured using ViewLux plate reader (PerkinElmer).
Consider `Nc1ccc(S(N)(=O)=O)cc1`, for which the Potency entry was “inactive”.

Consider `CN(C)C(=O)Nc1ccc(Cl)c(Cl)c1`, for which the Potency result is “inactive”.

Regarding `CCOc1ccc(NC(C)=O)cc1`, the Potency result was “inactive”.

`CCCCC1(COC(=O)CCC(=O)O)C(=O)N(c2ccccc2)N(c2ccccc2)C1=O`: the Potency result was “inactive”.

In the case of `CCCc1cc(=O)[nH]c(=S)[nH]1`, the Potency result was “inactive”.

In the case of `COc1ccc(OC(F)(F)F)cc1CN[C@H]1CCCN[C@H]1c1ccccc1`, the Potency entry is “inactive”.

Turning to `NS(=O)(=O)c1cc2c(cc1Cl)NCNS2(=O)=O`, the Potency result is “inactive”.

Regarding `O=S1(=O)OC(c2ccc(O)cc2)(c2ccc(O)cc2)c2ccccc21`, the Potency result was “inactive”.

With `Nc1c2c(nc3ccccc13)CCCC2`, the Potency entry is “inactive”.

On to `CCCCCCCCCCCCCCCC[N+](C)(C)Cc1ccccc1`, for which the Potency is 45 µM (active) and 39.6 µM (active) and 19 µM (active).

Take `CC(=O)CC(c1ccccc1)c1c(O)c2ccccc2oc1=O` (stereo not given): the Potency entry was “inactive”.

Turning to `Cn1c(=O)c2c(ncn2C)n(C)c1=O`, the Potency result is “inactive”.

`CN1[C@@H]2CC(OC(=O)[C@H](CO)c3ccccc3)C[C@H]1[C@@H]1O[C@@H]12` (stereo not given in full): the Potency result was “inactive”.

Consider `CC(O)(P(=O)(O)O)P(=O)(O)O`, for which the Potency result is “inactive”.

As for `CC(C)c1c(C(=O)Nc2ccccc2)c(-c2ccccc2)c(-c2ccc(F)cc2)n1CC[C@@H](O)C[C@@H](O)CC(=O)O`, the Potency result is “inactive”.

Regarding `CNNCc1ccc(C(=O)NC(C)C)cc1`, the Potency result is “inactive”.

Turning to `CCc1nc(N)nc(N)c1-c1ccc(Cl)cc1`, the Potency entry was “inactive and 16.9 µM (active)”.

On to `CC(C)C(=O)Nc1ccc([N+](=O)[O-])c(C(F)(F)F)c1`, for which the Potency entry is “inactive”.

For the molecule `CN(C)CCOC(C)(c1ccccc1)c1ccccn1` (stereo not given), the Potency result is “inactive”.

As to `CC/C(=C(\c1ccccc1)c1ccc(OCCN(C)C)cc1)c1ccccc1`, the Potency was 55.3 µM (active) and inactive.

`COc1ccc(CN(CCN(C)C)c2ccccn2)cc1`: the Potency result was “inactive”.

`Nc1c(N=Nc2ccc(-c3ccc(N=Nc4cc(S(=O)(=O)O)c5ccccc5c4N)cc3)cc2)cc(S(=O)(=O)O)c2ccccc12`: the Potency entry is “inactive”.

As for `COc1ccc2c(c1)c(CC(=O)O)c(C)n2C(=O)c1ccc(Cl)cc1`, the Potency entry was “inactive”.

Consider `CCN(CC)C(=O)c1cccc(C)c1`, for which the Potency entry is “inactive”.

On to `CCCCNC(=O)NS(=O)(=O)c1ccc(C)cc1`, for which the Potency entry was “inactive”.

Regarding `CC1(C)S[C@@H]2[C@H](NC(=O)[C@H](N)c3ccccc3)C(=O)N2[C@H]1C(=O)O`, the Potency entry is “inactive”.

As to `C1=CC2C3C=CC(C3)C2C1` (stereo not given), the Potency entry was “inactive”.

`O=C(O)CC(O)C(=O)O` (stereo not given): the Potency entry is “inactive”.

With `CN(C)C(=S)SC(=S)N(C)C`, the Potency entry was “inactive”.

In the case of `Cc1cc(C)nc(NS(=O)(=O)c2ccc(N)cc2)n1`, the Potency result was “inactive”.

Turning to `Cc1c(C(=O)O)c(O)cc2c1C(=O)c1c(O)c([C@@H]3O[C@H](CO)[C@@H](O)[C@H](O)[C@H]3O)c(O)c(O)c1C2=O`, the Potency result was “inactive”.

Consider `CCN(Cc1c(F)cccc1Cl)c1c([N+](=O)[O-])cc(C(F)(F)F)cc1[N+](=O)[O-]`, for which the Potency result was “inactive”.

With `O=C(Nc1ncc([N+](=O)[O-])s1)c1cccs1`, the Potency was 15.1 µM (active).

`NC(CO)(CO)CO`: the Potency result was “inactive”.

With `NC(=O)c1cccnc1`, the Potency entry was “inactive”.

In the case of `CCCCCCCCCCCC[N+](C)(C)Cc1ccccc1`, the Potency was 48 µM (active) and 29.9 µM (active).

Regarding `C=C1CC[C@H](O)C/C1=C\C=C1/CCC[C@]2(C)[C@@H]([C@H](C)CCCC(C)C)CC[C@@H]12`, the Potency result was “inactive”.

In the case of `CC12CCC(CC1)C(C)(C)O2`, the Potency result is “inactive”.

As to `COc1ccc(C(Cl)=C(c2ccc(OC)cc2)c2ccc(OC)cc2)cc1`, the Potency entry is “inactive”.

Regarding `OC[C@H]1O[C@H](O[C@]2(CCl)O[C@H](CCl)[C@@H](O)[C@@H]2O)[C@H](O)[C@@H](O)[C@H]1Cl`, the Potency result is “inactive”.

Source of the values: PubChem BioAssay (Tox21).
